Assay results published in PubChem BioAssay.
Active and inactive are the calls of the source. Unless noted, no rule for the calls is given here.

Key:
[1] = compounds binding Alexa647 anti-His antibody – biochemical, small-molecule microarray, 635 nm fluorescence, artefact control for SMM control protein annotation, primary screen (AID 1128); conditions: higher = more signal;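 also: score merges feature fluorescence with signal-to-noise for each printed compound spot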
[2] = test system: Human papillomavirus type 1a E7 protein (residues 1-88); experiment: HPV1a E7 small-molecule binders, primary screen, biochemical, small-molecule microarray, residues 1-88, 635 nm (AID 1129); conditions: small-molecule microarray binding, fluorescence 635 nm; higher = more signal
[3] = target: Focal adhesion kinase 1 (Homo sapiens) (UniProt Q05397); experiment: PTK2 protein binding on printed compound slides – biochemical, small-molecule microarray, 635/667 nm fluorescence, BSA, DTT, primary screen (AID 1130); conditions: 635 nm fluorescence, higher = more signal;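 also: composite of spot emission at 667 nm and signal to noise over triplicate slides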
Focal adhesion kinase 1 (Homo sapiens), sequence (Q05397 whole entry, looked up): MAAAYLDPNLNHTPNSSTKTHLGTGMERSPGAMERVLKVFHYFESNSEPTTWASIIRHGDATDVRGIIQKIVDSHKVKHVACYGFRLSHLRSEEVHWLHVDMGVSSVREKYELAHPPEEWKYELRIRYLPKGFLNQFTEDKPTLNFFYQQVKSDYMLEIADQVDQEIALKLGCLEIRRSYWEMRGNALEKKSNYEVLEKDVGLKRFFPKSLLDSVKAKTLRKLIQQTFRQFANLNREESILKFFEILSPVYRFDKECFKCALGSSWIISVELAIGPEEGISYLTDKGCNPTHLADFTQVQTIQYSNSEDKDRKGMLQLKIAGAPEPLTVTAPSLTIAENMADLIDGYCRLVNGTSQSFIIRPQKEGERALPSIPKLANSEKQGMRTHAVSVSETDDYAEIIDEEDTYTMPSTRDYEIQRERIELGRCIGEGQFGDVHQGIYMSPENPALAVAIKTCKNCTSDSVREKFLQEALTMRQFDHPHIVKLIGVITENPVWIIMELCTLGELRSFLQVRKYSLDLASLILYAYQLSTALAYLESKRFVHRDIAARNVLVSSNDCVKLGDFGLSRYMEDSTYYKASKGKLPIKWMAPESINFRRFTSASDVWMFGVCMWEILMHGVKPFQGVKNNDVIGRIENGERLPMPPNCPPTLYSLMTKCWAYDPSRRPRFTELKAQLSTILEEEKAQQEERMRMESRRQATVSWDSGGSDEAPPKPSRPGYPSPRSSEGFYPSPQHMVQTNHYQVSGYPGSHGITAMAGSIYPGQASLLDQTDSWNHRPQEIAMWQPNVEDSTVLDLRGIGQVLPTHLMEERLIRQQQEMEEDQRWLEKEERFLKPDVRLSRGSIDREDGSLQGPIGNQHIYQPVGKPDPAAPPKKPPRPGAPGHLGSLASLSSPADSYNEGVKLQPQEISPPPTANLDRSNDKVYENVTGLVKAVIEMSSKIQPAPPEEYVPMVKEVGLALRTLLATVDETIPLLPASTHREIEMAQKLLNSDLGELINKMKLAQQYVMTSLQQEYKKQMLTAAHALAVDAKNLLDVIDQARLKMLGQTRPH

[4] = test system: Fibrinogen (Alexa647-labelled); experiment: Alexa647-fibrinogen binding to printed small molecules – biochemical, small-molecule microarray, 635/667 nm fluorescence, artefact control for SMM control-protein annotation, profiling panel (AID 1131); conditions: fibrinogen-A647 binding fluorescence, higher = more signal;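 also: z-score merges 667 nm fluorescence with per-spot signal-to-noise over triplicate slides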
[5] = target: Follistatin (Homo sapiens) (UniProt P19883); experiment: FST protein binding to printed compounds – biochemical, small-molecule microarray, 635/667 nm fluorescence, primary screen (AID 1132); conditions: 635 nm fluorescence, higher = more signal
Follistatin (Homo sapiens), sequence (P19883 whole entry, looked up): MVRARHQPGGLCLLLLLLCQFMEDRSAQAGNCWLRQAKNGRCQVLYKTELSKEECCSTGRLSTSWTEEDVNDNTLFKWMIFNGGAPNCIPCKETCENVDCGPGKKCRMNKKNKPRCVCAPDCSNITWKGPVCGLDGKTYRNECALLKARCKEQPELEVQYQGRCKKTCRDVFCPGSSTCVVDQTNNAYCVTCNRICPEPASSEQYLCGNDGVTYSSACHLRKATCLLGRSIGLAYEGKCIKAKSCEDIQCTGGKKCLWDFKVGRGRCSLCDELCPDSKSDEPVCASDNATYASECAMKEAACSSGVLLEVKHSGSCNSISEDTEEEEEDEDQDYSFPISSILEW

[6] = target: Fibroblast growth factor 2 (Homo sapiens) (UniProt P09038); experiment: basic fibroblast growth factor binding to printed compounds – biochemical, small-molecule microarray, 635/667 nm fluorescence, primary screen (AID 1133); conditions: FGF2, fluorescence 635/667, higher = more signal
Fibroblast growth factor 2 (Homo sapiens), sequence (P09038 whole entry, looked up): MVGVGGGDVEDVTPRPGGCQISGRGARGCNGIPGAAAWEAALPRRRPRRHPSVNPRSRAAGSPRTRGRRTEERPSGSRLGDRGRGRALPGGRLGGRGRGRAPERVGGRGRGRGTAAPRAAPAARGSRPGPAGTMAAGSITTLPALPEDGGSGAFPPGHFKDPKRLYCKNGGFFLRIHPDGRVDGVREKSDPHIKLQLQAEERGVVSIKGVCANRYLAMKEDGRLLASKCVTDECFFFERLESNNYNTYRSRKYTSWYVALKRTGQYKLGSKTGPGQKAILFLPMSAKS

[7] = JC-1 mitochondrial potential readout, lung cancer cells – cell-based, A549, JC-1 fluorescence, basal, 24 h, 100 nL, profiling panel (AID 1138); conditions: higher = more signal;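 also: A549 lung adenocarcinoma cells under basal conditions with no added stimulus; test concentration not given here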
Lefty1 = Lefty1 protein binding to printed compounds – biochemical, small-molecule microarray, 635/667 nm fluorescence, primary screen (AID 1139); conditions: fluorescence 635/667, higher = more signal
[8] = test system: wheat germ agglutinin (Triticum aestivum), Alexa647-labelled; experiment: Alexa647-WGA lectin binding to printed small molecules – biochemical, small-molecule microarray, 635/667 nm fluorescence, artefact control for SMM control-protein annotation, profiling panel (AID 1140); conditions: WGA-A647 binding, 635 nm fluorescence, higher = more signal;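 also: score merges 667 nm feature emission with signal to noise over triplicate slides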
[9] = target: Luciferin 4-monooxygenase (Photinus pyralis) (UniProt P08659); experiment: inhibition of purified Photinus pyralis luciferase – biochemical, luminescence, purified enzyme, 2006 set, primary screen (AID 1141); conditions: purified firefly luciferase, SteadyGlo luminescence, 30 min; higher = more signal, called active from +8 up or from −8 down;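 also: cell-free assay with purified firefly luciferase at 100 ng per well in PBS; test concentration not given here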
Luciferin 4-monooxygenase (Photinus pyralis), sequence (P08659 whole entry, looked up): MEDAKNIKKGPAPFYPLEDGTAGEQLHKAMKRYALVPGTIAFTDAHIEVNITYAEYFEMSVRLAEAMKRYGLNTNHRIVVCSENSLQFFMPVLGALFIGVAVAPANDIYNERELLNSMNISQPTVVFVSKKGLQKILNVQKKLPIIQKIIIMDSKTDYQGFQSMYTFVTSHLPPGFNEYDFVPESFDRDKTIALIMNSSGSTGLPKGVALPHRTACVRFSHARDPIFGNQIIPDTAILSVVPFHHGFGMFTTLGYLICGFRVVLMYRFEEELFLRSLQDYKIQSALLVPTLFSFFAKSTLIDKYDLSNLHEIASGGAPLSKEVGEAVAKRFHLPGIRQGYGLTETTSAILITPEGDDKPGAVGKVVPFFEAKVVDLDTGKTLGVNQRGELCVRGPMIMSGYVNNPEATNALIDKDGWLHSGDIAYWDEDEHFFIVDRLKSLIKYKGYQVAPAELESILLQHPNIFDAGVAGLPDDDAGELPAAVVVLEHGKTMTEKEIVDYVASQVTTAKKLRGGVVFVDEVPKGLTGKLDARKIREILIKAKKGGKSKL

[10] = test system: Wnt5a (protein binding on small-molecule microarray); experiment: small molecules binding Wnt5a protein – biophysical, small-molecule microarray, 635/667 nm fluorescence, primary screen (AID 1142); conditions: 635 nm fluorescence, higher = more signal;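 also: fluorescence read at 667 nm with signal to noise per printed feature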
[11] = ATP-based viability of Huh7 replicon cells – cell-based, CellTiter-Glo luminescence, basal, 48 h, cytotoxicity control for HCV replication inhibitor project, primary screen (AID 1143); conditions: higher = more signal, called active from +8 up or from −8 down;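 also: Huh7 hepatoma cells carrying a hepatitis C replication reporter with no stimulus; test concentration not given here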
[12] = Pseudomonas biofilm growth suppression – PAO1 strain, BacTiter-Glo luminescence, LB-PBS, primary screen (AID 1144); conditions: P. aeruginosa PAO1 biofilm, 12 h, higher = more signal
[13] = basal CRE-LacZ reporter activity in PC12 – cell-based, unstimulated, primary screen (AID 1145); conditions: no forskolin, luminescence, 4.5 h, higher = more signal, called active from +8 up or from −8 down
[14] = forskolin-driven CRE-LacZ activity in PC12 – cell-based, CRE-LacZ reporter, forskolin-stimulated, primary screen (AID 1146); conditions: luminescence, 4.5 h, higher = more signal, called active from +8 up or from −8 down;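 also: PC12 cells with 6xCRE LacZ reporter stimulated by forskolin 10 µM; beta-galactosidase reporter signal reflecting CREB driven transcription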
[15] = target: Streptavidin (Streptomyces avidinii) (UniProt P22629); experiment: compounds binding control protein streptavidin – biophysical, small-molecule microarray, 635/667 nm fluorescence, artefact control for SMM compound annotation, primary screen (AID 1147); conditions: higher = more signal;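 also: signal reflects streptavidin binding to arrayed compounds as a control protein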
Streptavidin (Streptomyces avidinii), sequence (P22629 whole entry, looked up): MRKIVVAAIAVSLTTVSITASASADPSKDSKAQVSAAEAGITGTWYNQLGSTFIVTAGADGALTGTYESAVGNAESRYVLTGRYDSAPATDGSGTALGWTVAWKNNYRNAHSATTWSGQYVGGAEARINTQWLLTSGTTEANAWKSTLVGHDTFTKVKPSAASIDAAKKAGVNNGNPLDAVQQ

[16] = probe aInhba binding on compound microarray – biochemical, small-molecule microarray, 635/667 nm fluorescence, primary screen (AID 1148); conditions: higher = more signal;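 also: score merges 667nm spot fluorescence with signal-to-noise for antibody binding to printed compounds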
Torsin-1A (Homo sapiens) [17] = target: Torsin-1A (Homo sapiens) (UniProt O14656); experiment: TOR1A wild-type binding on microarray – cell lysate, small-molecule microarray, lysate, 635/667 nm, primary screen (AID 1149); conditions: COS7 hTOR1A-WT lysate, 635 nm fluorescence, higher = more signal
Torsin-1A (Homo sapiens), sequence (O14656 whole entry, looked up): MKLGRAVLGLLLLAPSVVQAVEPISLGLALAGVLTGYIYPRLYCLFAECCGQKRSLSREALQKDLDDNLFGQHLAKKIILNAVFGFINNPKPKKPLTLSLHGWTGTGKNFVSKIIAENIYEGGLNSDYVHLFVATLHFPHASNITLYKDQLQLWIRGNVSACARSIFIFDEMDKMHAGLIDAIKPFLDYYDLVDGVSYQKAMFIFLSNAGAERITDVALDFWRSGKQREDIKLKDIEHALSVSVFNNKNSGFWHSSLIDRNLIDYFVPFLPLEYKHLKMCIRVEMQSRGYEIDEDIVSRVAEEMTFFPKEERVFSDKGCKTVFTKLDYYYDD

Torsin-1A (Homo sapiens) [18] = target: Torsin-1A (Homo sapiens) (UniProt O14656); experiment: torsin A mutant lysate binding on microarrays – cell lysate, small-molecule microarray, COS7 lysate, 635/667 nm fluorescence, primary screen (AID 1150); conditions: COS7 hTOR1A mutant lysate, 635 nm fluorescence, higher = more signal;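 also: score pools 667 nm emission and signal to noise measuring lysate protein binding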
[19] = test system: Sonic hedgehog protein (Shh); experiment: Sonic hedgehog microarray binding compounds – biochemical, small-molecule microarray, 635/667 nm fluorescence, primary screen (AID 1151); conditions: 635 nm fluorescence, higher = more signal;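 also: Shh protein binding to compounds spotted on small-molecule microarray slides; score combines spot fluorescence intensity with signal-to-noise across triplicate slides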

COc1ccc(C(=O)Nc2ccc(CN3C(=O)[C@@]4(O[C@@H](CCO)[C@H]([Si](C)(C)c5ccc(OC)cc5)[C@H]4C)c4ccccc43)cc2)cc1
composite z-score [1]: 1.42
composite z-score [2]: 0.97
composite z-score [3]: -0.0228
composite z-score [4]: 0.673
composite z-score [5]: 1.37
composite z-score [6]: 1.55
z-score [7]: -1.49
composite z-score (Lefty1): 1.45
composite z-score [8]: 0.559
z-score [9]: -0.555 (inactive)
composite z-score [10]: 0.146
z-score [11]: -8.02 (active)
z-score [12]: 0.422 (inactive)
z-score [13]: 3.11 (inactive)
z-score [14]: -1.27 (inactive)
composite z-score [15]: 0.225
composite z-score [16]: -0.201
composite z-score (Torsin-1A (Homo sapiens) [17]): 1.05
composite z-score (Torsin-1A (Homo sapiens) [18]): 0.471
composite z-score [19]: 1.96

COc1cc(OC)c(C(O)C2C=CC3C(=O)NC(=O)C3N2Nc2ccc(Cl)cc2Cl)cc1Br (stereo not given)
composite z-score [1]: 1.29
composite z-score [2]: 1.22
composite z-score [3]: 0.859
composite z-score [4]: 0.786
composite z-score [5]: 0.677
composite z-score [6]: 0.518
z-score [7]: -0.824
composite z-score (Lefty1): 0.0498
composite z-score [8]: 1.07
z-score [9]: 0.719 (inactive)
composite z-score [10]: 0.153
z-score [11]: -2.57 (inactive)
z-score [12]: -0.835 (inactive)
z-score [13]: 0.433 (inactive)
z-score [14]: -0.919 (inactive)
composite z-score [15]: 1.64
composite z-score [16]: 0.0111
composite z-score (Torsin-1A (Homo sapiens) [17]): -0.241
composite z-score (Torsin-1A (Homo sapiens) [18]): 0.414
composite z-score [19]: -0.366

COC(=O)[C@@]1(Cc2ccc(OC)cc2)[C@H]2c3cc(C(=O)N4CCCC4)n(Cc4ccsc4Br)c3C[C@H]2CN1C(=O)c1ccccc1
composite z-score [1]: 0.198
composite z-score [2]: 1.12
composite z-score [3]: 0.565
composite z-score [4]: -0.152
composite z-score [5]: 0.073
composite z-score [6]: -0.88
z-score [7]: -0.404
composite z-score (Lefty1): -0.402
composite z-score [8]: 0.604
z-score [9]: -0.777 (inactive)
composite z-score [10]: 0.0185
z-score [11]: -3.29 (inactive)
z-score [12]: 0.674 (inactive)
z-score [13]: 1.72 (inactive)
z-score [14]: 46.9 (active)
composite z-score [15]: 0.161
composite z-score [16]: 0.19
composite z-score (Torsin-1A (Homo sapiens) [17]): -0.34
composite z-score (Torsin-1A (Homo sapiens) [18]): 0.185
composite z-score [19]: -0.658

O=C(NCc1ccc(F)cc1)[C@H]1C[C@H]2C(=O)N[C@@H](Cc3ccccc3)C(=O)N2[C@H]1c1ccc(O)cc1
composite z-score [1]: 1.53
composite z-score [2]: 0.526
composite z-score [3]: 0.063
composite z-score [4]: -0.102
composite z-score [5]: 1.38
composite z-score [6]: 1.59
z-score [7]: 0.574
composite z-score (Lefty1): -0.169
composite z-score [8]: -0.262
z-score [9]: -0.568 (inactive)
composite z-score [10]: -0.0011
z-score [11]: -0.411 (inactive)
z-score [12]: 0.506 (inactive)
z-score [13]: -0.801 (inactive)
z-score [14]: -0.887 (inactive)
composite z-score [15]: -0.507
composite z-score [16]: -0.206
composite z-score (Torsin-1A (Homo sapiens) [17]): 1.08
composite z-score (Torsin-1A (Homo sapiens) [18]): 1.37
composite z-score [19]: 1.1
